Measurements reported in PubChem BioAssay (NCI).
This is part of a sample that, as a whole, favours compounds with a hit. Of some 83,000 tested, about 20% had one in any assay.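 Negative percent growth values reflect cell death: -40 means 40% of the cells present at the start died, and -100 means all died.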 Values without a mark were called inactive. Calls of active or inactive are those of the source. How the source made its calls: active means growth percent below 10; inactive means the rest.

What was measured:
Assay in all cases: NCI-60 one-dose screen, 48 h (100 = growth as untreated, 0 = no growth, -100 = all killed)
Details in all cases: 10 µM
[1] = tested on: RPMI-8226 leukemia
[2] = tested on: OVCAR-8 ovarian
[3] = tested on: OVCAR-5 ovarian
[4] = tested on: OVCAR-4 ovarian
[5] = tested on: SK-OV-3 ovarian
[6] = tested on: IGROV1 ovarian
[7] = tested on: OVCAR-3 ovarian
[8] = tested on: HS 578T breast
[9] = tested on: NCI/ADR-RES ovarian

Compound | growth [1] | growth [2] | growth [3] | growth [4] | growth [5] | growth [6] | growth [7] | growth [8] | growth [9]
CCN1CCN(c2ccc(NC(=O)Nc3ccc(-c4cc(C(=O)NC(C)C)c5ncccc5n4)cc3)cc2C(F)(F)F)CC1 | -43.3% (active) | -83.3% (active) | -83.2% (active) | -83.2% (active) | -91% (active) | -86% (active) | -60.1% (active) | -37.7% (active) | -66.9% (active)
O=C1NC(=NC23CC4CC(CC(C4)C2)C3)N/C1=C\c1ccc2ncccc2n1 | -23.3% (active) | 2.33% (active) | -40.4% (active) | -24.7% (active) | -10.5% (active) | -6.63% (active) | -22.3% (active) | -24.3% (active) | -21% (active)
NC1=NC(c2ccccc2Cl)N=C(Nc2nn[nH]n2)N1 (centres undefined) | 99.2% | 102% | 118% | 99.8% | 123% | 115% | 107% | 103% | 104%
CS(=O)(=O)Nc1ccc(-c2ccc3c(c2)ncn3-c2ccc(NC(=O)Nc3ccc(Br)cc3)cc2)cc1 | -24% (active) | 17.1% | 20.1% | 18.1% | 1.06% (active) | 26.7% | 5.29% (active) | 0.433% (active) | 59.8%
COc1ccc(CCN2C(=O)/C(=C/c3csc(C#N)n3)SC2=S)cc1OC | -7.56% (active) | 69.2% | 116% | 66.3% | 107% | 90.7% | -17.7% (active) | 66.3% | 93.3%
O=C1NC(=NC2CCCCCC2)N/C1=C\c1ccc2ncoc2c1 | 35.9% | 27.3% | 50.3% | 62% | 24.4% | 34.6% | -3.02% (active) | 42% | 41.1%
COc1ccc(C(C)=C(c2ccc(OCCCN(C)C)cc2)c2ccc(OCCCN(C)C)cc2)cc1 | -66% (active) | -92.6% (active) | -100% (active) | -94.6% (active) | -99.5% (active) | -91.1% (active) | -81.3% (active) | -68.2% (active) | -96.6% (active)
C=CC(=O)Nc1nc(-c2cccc(NS(=O)(=O)c3cccc4c(N(C)C)cccc34)c2)cs1 | -36.2% (active) | -38.9% (active) | -61.6% (active) | 7.55% (active) | 47.4% | -74.1% (active) | -69.4% (active) | -0.555% (active) | -56.7% (active)
Cc1cc(C)cc(Oc2cccc(-c3c(C)nnn3C3CCN(CCN(C)C)CC3)n2)c1 | -12.1% (active) | 35.9% | 58% | 38.9% | 9.31% (active) | 36.2% | 38% | 5.31% (active) | 32.4%
O=c1oc2ccc(-c3ccc(F)cc3F)cc2c(=O)n1-c1ccc(F)cc1 | -26.9% (active) | 14.7% | 50.8% | 10.8% | -11% (active) | 23.5% | 3.4% (active) | -0.922% (active) | -16.9% (active)
CO[C@@H]1CSSC1Cn1nc(-c2ccc(Oc3ccccc3)cc2)c2c(N)ncnc21 (some centres undefined) | 34.6% | 75.5% | 62.5% | 53.3% | 1.98% (active) | 53.1% | 56% | 61.6% | 57.5%
O=C(CSc1ccc(-c2ccc(Cl)cc2)nn1)Nc1ccc(Cl)c(C(F)(F)F)c1 | 66.8% | 76.4% | 79.6% | 76.1% | 75.4% | 70.9% | 69.3% | 70.6% | 27.9%
COc1ccc2[nH]c(O)c(N=NC(=O)COc3ccc(NC(=O)Nc4ccc(Cl)c(Cl)c4)cc3)c2c1 | 11.1% | -69.2% (active) | -21.8% (active) | -92.7% (active) | -12.4% (active) | -4.72% (active) | -44.5% (active) | -3.4% (active) | 84.4%
COC[C@@H](CC(C)C)N=C1NC(=O)/C(=C/c2ccc3ncoc3c2)N1 | 0.955% (active) | 12.4% | -11.6% (active) | 53.7% | -40.8% (active) | 7.9% (active) | -26.3% (active) | 25.9% | 20.3%
O=C(c1ccc(Cl)cc1)C1[C@H](c2ccc(Br)cc2)[C@@H](c2ccccc2)NC12C(=O)Nc1ccccc12 (some centres undefined) | -8.78% (active) | 7.73% (active) | -25.8% (active) | 12% | 12.7% | 6.67% (active) | -30.1% (active) | -8.79% (active) | -53.1% (active)
O=c1oc2ccc(-c3ccc(F)cc3F)cc2c(=O)n1-c1ccc(Cl)c(C(F)(F)F)c1 | -32.1% (active) | 6.71% (active) | -2.12% (active) | 16.1% | -4.08% (active) | 17.8% | 11.7% | -0.864% (active) | -12.2% (active)
O=C(NCCCCC(c1ccc(F)cc1)c1ccc(F)cc1)NCCCc1cccnc1 | -42.1% (active) | 11.4% | 27.9% | 20.6% | 23.6% | 31.6% | 26.5% | 56.4% | 12.9%
O=C(CS(=O)(=O)c1oc(-c2ccc(Cl)cc2)nc1S(=O)(=O)c1ccccc1)N1CCCC1 | -13.8% (active) | -31.8% (active) | -51.4% (active) | -90.1% (active) | 97.9% | 74.4% | -90.1% (active) | 60.2% | 9.98% (active)
C=CC(=O)Nc1ccc(C(=O)/C=C/c2ccc(N(C)CCF)cc2)c(O)c1 | 3.47% (active) | -45.8% (active) | -49.3% (active) | 19.8% | 3.61% (active) | -53.5% (active) | -69% (active) | 19.7% | 0.782% (active)
COc1cccc(-c2ccc(/C=N/NC(=O)c3[nH]c4ccc(Br)cc4c3-c3ccccc3)o2)c1 | 1.18% (active) | -16% (active) | 12.3% | 37.3% | 34.2% | 32.6% | 8.31% (active) | -1.37% (active) | -35% (active)
CCCCCc1ccc(S(=O)(=O)N(C(C)=O)c2cc(-c3csc(N(C)C(C)=O)n3)ccc2N2CCN(C)CC2)cc1 | -24.8% (active) | 41.2% | 57.6% | 62% | 96% | 68.2% | 44.7% | 35.7% | 47.9%
COc1ccccc1[C@H]1C(C(=O)c2ccc(Cl)cc2)C2(N[C@@H]1c1ccccc1)C(=O)Nc1ccc(Cl)cc12 (some centres undefined) | 6.41% (active) | 12.2% | -8.45% (active) | 24% | 28.8% | 22.1% | 3.66% (active) | -2.19% (active) | -65.5% (active)
CC1(C)CC[C@]2(C(=O)O)CC[C@]3(C)C(=CC[C@@H]4[C@@]5(C)C/C(=C/c6ccncc6)[C@H](O)C(C)(C)[C@@H]5CC[C@]43C)[C@@H]2C1 | 19% | 44.5% | 67.6% | 42.6% | 65% | 49.1% | 40.9% | 52.7% | 32.7%
Cc1ccc(-c2nc3ccc(C(=O)N=Nc4c(O)[nH]c5ccc([N+](=O)[O-])cc45)cc3[nH]2)cc1 | 104% | 75.3% | 101% | 55.2% | 78.9% | 89.2% | 21.9% | 74.6% | 103%
Cc1nn(-c2ccccc2)c2ncn(CC(=O)N/N=C/c3c[nH]c4ccccc34)c(=O)c12 | 73.2% | 89.1% | 103% | 83.2% | 106% | 106% | 84.3% | 72.7% | 101%
C#CCNC(=O)[C@]12CCC(C)(C)C[C@H]1C1=CC[C@@H]3[C@@](C)(CCC#N)[C@H](C(=C)C)CC[C@@]3(C)[C@]1(C)CC2 | 22.2% | 64.2% | 77.4% | 68.2% | 62.6% | 71.9% | 91.8% | 79.4% | 62.5%
